Consider 30 sequences from article PMC7862700, “An all-to-all approach to the identification of sequence-specific readers for epigenetic DNA modifications on cytosine”.

The first assay addresses T1, ERF (Homo sapiens, UniProt P50548 1-548).
T1 sequence: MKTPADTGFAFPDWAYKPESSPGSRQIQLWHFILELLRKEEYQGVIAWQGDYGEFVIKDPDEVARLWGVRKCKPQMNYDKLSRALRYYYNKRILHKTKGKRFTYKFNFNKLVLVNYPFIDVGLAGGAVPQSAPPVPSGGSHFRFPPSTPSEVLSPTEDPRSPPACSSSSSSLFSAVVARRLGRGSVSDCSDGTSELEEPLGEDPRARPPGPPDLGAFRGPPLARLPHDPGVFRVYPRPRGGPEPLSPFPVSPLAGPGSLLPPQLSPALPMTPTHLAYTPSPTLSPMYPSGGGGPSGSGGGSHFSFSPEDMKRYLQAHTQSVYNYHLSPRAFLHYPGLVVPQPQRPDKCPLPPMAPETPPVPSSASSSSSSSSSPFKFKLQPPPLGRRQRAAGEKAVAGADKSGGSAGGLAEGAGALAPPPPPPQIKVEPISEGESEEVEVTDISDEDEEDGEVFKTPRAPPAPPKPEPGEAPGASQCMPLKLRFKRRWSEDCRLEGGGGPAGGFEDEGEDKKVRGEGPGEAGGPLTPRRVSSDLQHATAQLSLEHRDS
Put plainly: DAPPL (digital affinity profiling via proximity ligation, sequencing); 10 mM Tris-HCl pH 7.5, 50 mM NaCl, 1 mM DTT, 4% glycerol, room temperature, 30 min; GST-TFs on glutathione beads, 16-mer random dsDNA library, 0.1% formaldehyde crosslink after washing; high values mean tight binding. Conditions: protein: recombinant; tags: N-terminal GST; dsDNA, one strand shown. In outline: (§1)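 Pools of DNA-barcoded human transcription factors, expressed in yeast as GST fusions on glutathione beads and combined with a tag-only sample, were incubated with 200 nmole of a 16-mer random double-stranded DNA library. Incubation took 30 min at room temperature in Tris/NaCl/DTT/glycerol buffer and was followed by washing, 0.1% formaldehyde crosslinking, proximity ligation (BsaI/T4 ligase, 1 h, 37 °C), PCR amplification and sequencing on an Illumina NextSeq500. Binding signal is the ratio of a hexamer's read frequency for a factor to its frequency for the tag-only sample.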
Take CAGTTT: the binding signal is 1.01 fold enrichment (6-mer frequency, TF over GST control).

In the case of ATAGAG, the binding signal is 1.01 fold enrichment (6-mer frequency, TF over GST control).

Regarding TTGGAC, the binding signal was 1.02 fold enrichment (6-mer frequency, TF over GST control).

On to GCGCTA, for which the binding signal was 1.05 fold enrichment (6-mer frequency, TF over GST control).

In the case of AAGACA, the binding signal was 1.07 fold enrichment (6-mer frequency, TF over GST control).

For AGCACC, the binding signal was 1.03 fold enrichment (6-mer frequency, TF over GST control).

Regarding GCTGTC, the binding signal is 1.03 fold enrichment (6-mer frequency, TF over GST control).

In the case of GACCCT, the binding signal was 1.05 fold enrichment (6-mer frequency, TF over GST control).

GACGAA: the binding signal was 1.01 fold enrichment (6-mer frequency, TF over GST control).

Another assay has as its target T2, ETV3L (Homo sapiens, UniProt Q6ZN32 1-361).
T2 sequence: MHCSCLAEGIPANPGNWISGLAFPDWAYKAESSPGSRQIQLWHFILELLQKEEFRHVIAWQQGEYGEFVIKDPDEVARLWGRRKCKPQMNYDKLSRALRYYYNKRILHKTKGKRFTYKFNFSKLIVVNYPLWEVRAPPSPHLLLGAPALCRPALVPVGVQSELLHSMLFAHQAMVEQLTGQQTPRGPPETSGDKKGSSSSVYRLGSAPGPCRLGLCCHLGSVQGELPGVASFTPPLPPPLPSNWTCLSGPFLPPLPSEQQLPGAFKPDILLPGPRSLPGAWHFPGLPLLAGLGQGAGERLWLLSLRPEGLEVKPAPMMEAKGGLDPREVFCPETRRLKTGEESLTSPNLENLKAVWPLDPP
The description is as above. The conditions noted are these: protein: recombinant; tags: N-terminal GST; dsDNA, one strand shown. In outline: as §1
On to GACACC, for which the binding signal is 1.01 fold enrichment (6-mer frequency, TF over GST control).

For AGCGCA, the binding signal was 1.01 fold enrichment (6-mer frequency, TF over GST control).

With TCGCCA, the binding signal is 1.01 fold enrichment (6-mer frequency, TF over GST control).

As to GTATAG, the binding signal was 1 fold enrichment (6-mer frequency, TF over GST control).

Consider GGGCTG, for which the binding signal is 1.03 fold enrichment (6-mer frequency, TF over GST control).

Regarding AAGACA, the binding signal was 1.01 fold enrichment (6-mer frequency, TF over GST control).

As for AGTTCA, the binding signal is 1.04 fold enrichment (6-mer frequency, TF over GST control).

For GGTTGC, the binding signal was 1.01 fold enrichment (6-mer frequency, TF over GST control).

For the sequence AGCACC, the binding signal is 1.04 fold enrichment (6-mer frequency, TF over GST control).

A further assay concerns the target T3, ETS2 (Homo sapiens, UniProt P15036 1-469).
T3 sequence: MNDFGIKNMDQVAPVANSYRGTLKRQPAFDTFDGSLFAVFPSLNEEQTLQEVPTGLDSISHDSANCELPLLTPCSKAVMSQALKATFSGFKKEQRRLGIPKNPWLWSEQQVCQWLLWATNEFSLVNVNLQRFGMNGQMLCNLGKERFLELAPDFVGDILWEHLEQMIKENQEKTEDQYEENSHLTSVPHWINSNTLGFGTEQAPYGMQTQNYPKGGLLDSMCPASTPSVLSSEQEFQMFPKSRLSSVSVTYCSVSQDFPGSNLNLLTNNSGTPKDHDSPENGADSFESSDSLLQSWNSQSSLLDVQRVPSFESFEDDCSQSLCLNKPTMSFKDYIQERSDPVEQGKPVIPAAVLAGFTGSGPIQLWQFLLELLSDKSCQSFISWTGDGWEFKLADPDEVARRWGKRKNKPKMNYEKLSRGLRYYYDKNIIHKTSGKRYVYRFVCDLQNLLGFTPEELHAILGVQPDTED
Described as above. Conditions: protein: recombinant; tags: N-terminal GST; dsDNA, one strand shown. In outline:
as §1
For GGCCAC, the binding signal is 1 fold enrichment (6-mer frequency, TF over GST control).

As to AAGACA, the binding signal was 1.01 fold enrichment (6-mer frequency, TF over GST control).

Consider AGTTCA, for which the binding signal was 1 fold enrichment (6-mer frequency, TF over GST control).

In another assay the target is T4, SPDEF (Homo sapiens, UniProt O95238 1-335).
T4 sequence: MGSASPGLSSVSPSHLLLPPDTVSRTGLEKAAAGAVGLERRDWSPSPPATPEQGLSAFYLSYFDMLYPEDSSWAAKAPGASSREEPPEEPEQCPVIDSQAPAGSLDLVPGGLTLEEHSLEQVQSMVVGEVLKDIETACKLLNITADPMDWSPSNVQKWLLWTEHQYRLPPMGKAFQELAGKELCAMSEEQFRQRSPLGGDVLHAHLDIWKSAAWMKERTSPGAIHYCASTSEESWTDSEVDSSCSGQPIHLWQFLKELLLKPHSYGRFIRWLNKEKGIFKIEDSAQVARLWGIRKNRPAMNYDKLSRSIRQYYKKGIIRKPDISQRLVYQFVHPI
The assay is described as above. The conditions noted are these: protein: recombinant; tags: N-terminal GST; dsDNA, one strand shown. A digest of the protocol: as §1
Regarding TGTAGT, the binding signal was 1.03 fold enrichment (6-mer frequency, TF over GST control).

Take GGGTCT: the binding signal is 1.01 fold enrichment (6-mer frequency, TF over GST control).

In the case of CCGGGC, the binding signal was 1.05 fold enrichment (6-mer frequency, TF over GST control).

Consider CGGTAC, for which the binding signal was 1.07 fold enrichment (6-mer frequency, TF over GST control).

As to GATGTG, the binding signal is 1.18 fold enrichment (6-mer frequency, TF over GST control).

For GGGTCC, the binding signal was 1 fold enrichment (6-mer frequency, TF over GST control).

CGCATC: the binding signal is 1.02 fold enrichment (6-mer frequency, TF over GST control).

A further assay deals with T5, ETV7 (Homo sapiens, UniProt Q9Y603 1-341).
T5 sequence: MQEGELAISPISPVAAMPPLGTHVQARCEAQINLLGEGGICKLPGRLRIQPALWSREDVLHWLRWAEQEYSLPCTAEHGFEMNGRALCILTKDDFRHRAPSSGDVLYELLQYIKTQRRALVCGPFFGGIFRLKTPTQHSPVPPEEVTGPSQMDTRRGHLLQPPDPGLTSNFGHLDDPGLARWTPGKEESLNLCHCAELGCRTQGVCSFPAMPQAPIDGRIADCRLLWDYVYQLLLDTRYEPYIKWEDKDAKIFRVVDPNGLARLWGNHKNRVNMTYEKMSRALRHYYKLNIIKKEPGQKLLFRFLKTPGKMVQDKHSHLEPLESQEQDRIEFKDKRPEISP
Described as above. Conditions: protein: recombinant; tags: N-terminal GST; dsDNA, one strand shown. A digest of the protocol: as §1
As to GACAAA, the binding signal is 1.1 fold enrichment (6-mer frequency, TF over GST control).

As for GGGCTG, the binding signal is 1.05 fold enrichment (6-mer frequency, TF over GST control).

For the sequence GAACAG, the binding signal is 1 fold enrichment (6-mer frequency, TF over GST control).

Regarding GACGAT, the binding signal is 1 fold enrichment (6-mer frequency, TF over GST control).

Turning to CAGCAA, the binding signal is 1.06 fold enrichment (6-mer frequency, TF over GST control).

On to AAGACA, for which the binding signal was 1.04 fold enrichment (6-mer frequency, TF over GST control).

As for CCTGTC, the binding signal is 1.03 fold enrichment (6-mer frequency, TF over GST control).

Another assay addresses T6, ETV3 (Homo sapiens, UniProt P41162-2 1-143).
T6 sequence: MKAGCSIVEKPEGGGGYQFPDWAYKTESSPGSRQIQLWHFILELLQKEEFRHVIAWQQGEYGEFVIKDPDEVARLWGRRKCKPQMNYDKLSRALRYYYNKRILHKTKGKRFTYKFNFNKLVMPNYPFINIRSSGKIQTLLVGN
The assay is described as above. Conditions: protein: recombinant; tags: N-terminal GST; dsDNA, one strand shown. A digest of the protocol:
as §1
For AGGACT, the binding signal is 1.06 fold enrichment (6-mer frequency, TF over GST control).

As to GAACAG, the binding signal is 1.05 fold enrichment (6-mer frequency, TF over GST control).

Turning to TTGGAC, the binding signal was 1.01 fold enrichment (6-mer frequency, TF over GST control).

GATGTG: the binding signal is 1.01 fold enrichment (6-mer frequency, TF over GST control).
